# System: STK17A
row,SMILES,Kinases covered
1,C[C@@H]1CCNC(=O)c2cc3ccc(C(=O)Nc4nc5ccccc5n4CCCN(C)C)cc3n21 [BI00645435],STK17A
2,C[C@H]1CC[C@@H](C(=O)Nc2ccccc2)CN1c1cc(-c2ccc3c(N)n[nH]c3c2)nc(N)n1 [GSK2283293],STK17A
3,CNc1nc(-c2ccc3c(N)n[nH]c3c2)cc(N2C[C@@H](C(=O)Nc3ccccc3)CC[C@H]2C)n1 [GSK2298859],STK17A
4,CC(C)c1cc(-c2ccc3c(N)n[nH]c3c2)nc(N)n1 [GSK2250882],STK17A

# System: TEK
row,SMILES,Kinases covered
1,Cl.O=C(Nc1ccc(Oc2ccc3[nH]c(NC(=O)c4ccco4)nc3c2)cc1)Nc1cc(C(F)(F)F)ccc1F [GW683134A],TEK
2,COC(=O)Nc1nc2ccc(Oc3ccc(NC(=O)Nc4cc(C(F)(F)F)ccc4F)cc3)cc2s1.Cl [GW693917A],TEK
3,Cl.O=C(Nc1ccc(Oc2ccc3[nH]c(NC(=O)c4ccccc4)nc3c2)cc1)Nc1cc(C(F)(F)F)ccc1F [GW709042A],TEK
4,Nc1ncnc2occ(-c3ccc(NC(=O)Nc4cc(C(F)(F)F)ccc4F)cc3)c12 [GW770249X],TEK

# Source: publication PMC7826789 (International Journal of Molecular Sciences, 2021)
